# Measurements: PubChem BioAssay (NCI)
# The panel holds about 83,000 compounds, 20% with a hit somewhere; the sample as a whole holds those more often.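 Cells were grown in 96-well plates and exposed to the test compound at a single concentration for 48 hours; results are reported as percent growth, with values below 10 considered active.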 Unmarked numbers belong to inactive results. Activity calls are given as the source filed them.
# What was measured:
# Test in all cases: NCI-60 one-dose screen, 48 h (100 = growth as untreated, 0 = no growth, -100 = all killed)
# [1] = test system: SK-MEL-2 melanoma; details: 10 µM unless noted
# [2] = test system: EKVX NSCLC; details: 10 µM unless noted
# [3] = test system: SN12C renal; details: 10 µM unless noted
# [4] = test system: UO-31 renal; details: 10 µM unless noted
# [5] = test system: TK-10 renal; details: 10 µM unless noted
# [6] = test system: ACHN renal; details: 10 µM unless noted
# [7] = test system: CAKI-1 renal; details: 10 µM unless noted
# [8] = test system: A498 renal; details: 10 µM unless noted
# [9] = test system: CCRF-CEM leukemia; details: 10 µM unless noted
# [10] = test system: MOLT-4 leukemia; details: 10 µM unless noted
# [11] = test system: SR leukemia; details: 10 µM unless noted
# [12] = test system: RPMI-8226 leukemia; details: 10 µM unless noted
# [13] = test system: OVCAR-8 ovarian; details: 10 µM unless noted
# [14] = test system: OVCAR-5 ovarian; details: 10 µM unless noted
# [15] = test system: OVCAR-4 ovarian; details: 10 µM unless noted
# [16] = test system: SK-OV-3 ovarian; details: 10 µM unless noted
# [17] = test system: IGROV1 ovarian; details: 10 µM unless noted
# [18] = test system: OVCAR-3 ovarian; details: 10 µM unless noted
# [19] = test system: HS 578T breast; details: 10 µM
# [20] = test system: NCI/ADR-RES ovarian; details: 10 µM unless noted
Structure (SMILES),growth [1],growth [2],growth [3],growth [4],growth [5],growth [6],growth [7],growth [8],growth [9],growth [10],growth [11],growth [12],growth [13],growth [14],growth [15],growth [16],growth [17],growth [18],growth [19],growth [20]
CCCCCCCCCCCCCCCCS(=O)(=O)Nc1cc(C(=O)NN)cc(C(=O)NN)c1,114%,47.1%,72.9%,65%,68.6%,77.1%,49%,90.4%,34.3%,21.5%,56.9%,68%,77.5%,68.3%,48.1%,69.8%,66.3%,47.2%,81.2%,102%
C/C=C(\C)C(C(=O)NC1CCCCC1)N(C(=O)C1CCc2cc(F)ccc2O1)c1ccc([N+](=O)[O-])cc1 (stereo not given),99.6%,84.2%,93.4%,69.1%,89.9%,89.7%,80.2%,90.3%,97.3%,76.4%,101%,79.1%,88.4%,93.4%,79%,90.5%,85.8%,89.4%,80.2%,85.7%
COc1cc(NC(C)CCCN)c2ncccc2c1Oc1ccc(Cl)cc1 (stereo not given),102%,77.1%,77.3%,41.5%,101%,82.6%,68.7%,71.1%,77%,52.9%,53.2%,63%,84.8%,84.6%,56.3%,98.6%,64.6%,60%,70%,77.3%
N=c1n(Cc2ccccc2)c(N)cc(=O)n1Cc1ccccc1,94.6%,0.834% (active),12.8%,13.4%,16.4%,4.21% (active),0.138% (active),40.6%,21.4%,-28.6% (active),1.6% (active),42.6%,20%,68.8%,34.1%,21.4%,37.9%,0.156% (active),-1.73% (active),10.6%
Cn1nc(C(F)(F)F)cc1-c1cc(Cl)c(OCc2ccc(Cl)cc2)c(-c2ccc(Cl)c(C(F)(F)F)c2)c1O,-33.8% (active),4.62% (active),5.76% (active),0.656% (active),2.92% (active),-11.4% (active),-19.2% (active),-41.9% (active),9.85% (active),-14.2% (active),17.6%,-21.8% (active),14.5%,10.3%,17.2%,-7.57% (active),25.9%,7.63% (active),-5.65% (active),1.22% (active)
COc1cccc2nc(Nc3cccc(NC(=O)c4cc(N5CCOCC5)cc(C(F)(F)F)c4)c3)ccc12,79.4%,64%,57%,42.3%,65.9%,45.1%,60.7%,99.4%,48.9%,35.2%,74.4%,31.9%,52.2%,97.5%,61.9%,88.9%,40.4%,78%,67%,59.7%
CC(=O)O[C@H]1[C@H](CC#CC#CC[C@@H]2C[C@]3(C)[C@H]4CC=C5[C@H]6[C@@H](C)[C@H](C)CC[C@]6(C(=O)NCCCCCCCCN)CC[C@@]5(C)[C@]4(C)CC[C@H]3C(C)(C)[C@H]2OC(C)=O)C[C@]2(C)[C@H]3CC=C4[C@H]5[C@@H](C)[C@H](C)CC[C@]5(C(=O)NCCCCCCCCN)CC[C@@]4(C)[C@]3(C)CC[C@H]2C1(C)C,125%,110%,97.8%,73.7%,145%,119%,101%,118%,105%,103%,123%,95.6%,108%,108%,114%,108%,99.1%,100%,110%,98.1%
COc1ccc(NC(=O)c2ccc(C(F)(F)F)nc2Nc2ccc(Cl)cc2C)cc1Cl,31.9%,11.3%,24%,9.94% (active),60%,14.5%,19.9%,11.5%,11%,8.09% (active),23.6%,-17.9% (active),15.6%,10.1%,24.6%,45.4%,27%,15.5%,10.8%,13.3%
